Bioassay records: PubChem, National Center for Advancing Translational Sciences (NCATS)
EPAC1 antag – antagonists of human EPAC1. O95398. EPAC1 GEF assay, Rap1b-BODIPY-GDP exchange fluorescence. Potency, µM (series often up to 115 µM), for the others: at the top dose activity change, negative = inhibition, actives largely listed as inhibitors. 360,000 tested, 0.14% active. AID 720709;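 note: potency is the fitted concentration of half-maximal effect; plate controls were vehicle for no effect and positive control for full effect; nearly all actives have a fitted effect of over 50% in size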
Target sequence (O95398 whole entry, looked up): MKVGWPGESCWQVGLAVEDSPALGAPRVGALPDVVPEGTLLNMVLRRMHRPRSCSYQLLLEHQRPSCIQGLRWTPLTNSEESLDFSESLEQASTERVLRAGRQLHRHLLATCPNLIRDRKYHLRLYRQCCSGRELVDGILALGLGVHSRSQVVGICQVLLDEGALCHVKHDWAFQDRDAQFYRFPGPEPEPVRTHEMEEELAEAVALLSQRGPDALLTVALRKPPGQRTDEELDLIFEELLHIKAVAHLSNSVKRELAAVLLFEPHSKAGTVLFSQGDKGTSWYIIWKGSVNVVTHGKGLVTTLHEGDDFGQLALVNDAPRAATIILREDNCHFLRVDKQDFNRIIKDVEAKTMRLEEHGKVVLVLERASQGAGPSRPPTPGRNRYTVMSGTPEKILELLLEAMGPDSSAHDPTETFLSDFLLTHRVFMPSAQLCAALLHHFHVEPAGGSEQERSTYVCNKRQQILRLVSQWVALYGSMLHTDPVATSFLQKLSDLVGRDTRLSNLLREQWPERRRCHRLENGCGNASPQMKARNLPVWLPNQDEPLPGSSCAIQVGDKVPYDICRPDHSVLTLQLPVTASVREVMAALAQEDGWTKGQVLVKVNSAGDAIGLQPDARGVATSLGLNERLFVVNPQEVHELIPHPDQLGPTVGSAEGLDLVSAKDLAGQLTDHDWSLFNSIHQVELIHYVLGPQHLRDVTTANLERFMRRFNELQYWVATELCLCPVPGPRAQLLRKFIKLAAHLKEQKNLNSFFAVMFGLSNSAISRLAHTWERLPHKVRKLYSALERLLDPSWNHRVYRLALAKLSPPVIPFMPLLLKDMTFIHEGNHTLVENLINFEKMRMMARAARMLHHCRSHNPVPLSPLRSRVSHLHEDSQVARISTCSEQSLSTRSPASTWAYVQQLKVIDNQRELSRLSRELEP
EPAC2 ag – activates human EPAC2 exchange factor | 360,000 tested, 0.079% active | AID 720711 | Potency, µM (top dose mostly 154 µM), inactives show at the highest dose activation, most hits filed as activators | Q8WZA2 | EPAC2 activation, biochemical qHTS; response scale: 100% = 6.5 mM cAMP response; note: potency is the fitted concentration of half-maximal effect; nearly all actives have a fitted effect of over 50% in size
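Compounds were titrated in qHTS against a Rap1B-BODIPY-GDP (250 nM) complex with EPAC2 (100 nM) and GDP (50 uM). BODIPY-GDP release tracked at 480/540 nm over 30 min at room temperature, normalized to 6.5 mM cAMP.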
EPAC1 ag – activates human EPAC1 exchange factor | O95398 | EPAC1 agonist qHTS, biochemical assay; response scale: 100% = response to 6.5 mM cAMP | Potency, µM (highest dose often 154 µM), for the others: at the top dose activation, actives largely listed as activators | 360,000 tested, 0.073% active; note: potency is the fitted concentration of half-maximal effect; nearly all actives have a fitted effect of over 60% in size
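Fluorescent GDP-exchange assay: 100 nM EPAC1 with 250 nM Rap1B preloaded with BODIPY-GDP and 50 uM GDP; compounds tested as concentration series, 5 min at room temperature, then read every 5 min for 30 min (ex 480/em 540 nm); normalized to 6.5 mM cAMP.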
hERG WT inh – inhibitors of human wildtype KCNH2 potassium channel. 340,000 tested, 0.37% active. U2OS, BacMam KCNH2, thallium flux FluxOr; active compounds read low. activity change, % at 1.84 µM. Q12809;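 active = maximum activity change below -70%; inconclusive = maximum activity change between -70% and -50%; inactive = maximum activity change above -50%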; note: % is set by controls: 0 for no effect and ±100 for the full control effect
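U2OS cells were transduced with wild-type KCNH2 virus (2.03 x 10^8 / mL) for 4 h at room temperature, then cultured overnight at 37 C. Thallium flux was read with FluxOr dye. Rate constants were normalized to DMSO controls.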
EPAC2 antagonist – EPAC2 (human) antagonism | Q8WZA2 | Potency, µM (titrated, usually from 114 µM), without a hit: at the top dose activity, negative = inhibition, actives largely listed as inhibitors | EPAC2 GEF exchange of Rap1B-BODIPY-GDP, fluorescence | 360,000 tested, 0.18% active; note: potency is the fitted concentration of half-maximal effect; % is set by controls: 0 for no effect and ±100 for the full control effect; nearly all actives have a fitted effect of over 45% in size
KCNH2 3.1 inh – inhibitors of human KCNH2 3.1 potassium channel isoform | U2OS KCNH2 3.1, thallium flux FluxOr; active compounds read low | activity change, % (tested at about 1.8 µM) | 340,000 tested, 0.95% active;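 active = maximum activity change below -70%; inconclusive = maximum activity change from -70% to -50%; inactive = maximum activity change above -50%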;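 note: thallium influx rate constant from kinetic fluorescence after stimulation buffer; % is set by controls: 0 for no effect and ±100 for the full control effect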
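FluxOr-based Tl+ influx in U2OS cells transduced with KCNH2 3.1 virus; rate constants normalized to DMSO controls.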
* = called active by the depositor. Rows were chosen to be rich in hits. Some 1.4% of all compounds tested hit in one or more screens of this group. Unless noted, calls come from the whole dose curve; as a rule, active = well fitted curve in the direction sought with a large enough effect; inconclusive = small, poorly fitted or top-dose-only effect, or another doubt; inactive = no such curve, though single readings can be large; an effect the other way counts as inactive or inconclusive.

Screening CC(=O)N(Cc1ccccc1C)c1cccc(C)c1C returned EPAC1 antag -20.5%, EPAC2 ag 3.6%, EPAC1 ag 1.3%, hERG WT inh 4.3, EPAC2 antagonist -20.7% and KCNH2 3.1 inh -12.4.
Screening CC(=O)c1csc(COc2ccc(Cl)cc2)n1 returned EPAC1 antag -21.9%, EPAC2 ag 2.4%, EPAC1 ag 8.5%, hERG WT inh 0.7, EPAC2 antagonist -8.3% and KCNH2 3.1 inh 5.1.
CCC(C)Oc1nc(C)cc(C)c1S(=O)(=O)c1ccccc1C (stereo not given) was read as EPAC1 antag -3.6%, EPAC2 ag 1.3%, EPAC1 ag 0.9%, hERG WT inh 4.8, EPAC2 antagonist -20.5% and KCNH2 3.1 inh 0.1.
Screening Cc1cccc2c1-c1sc(C(=O)N3CCCCC3)cc1CO2 returned EPAC1 antag -23.0%, EPAC2 ag 15.9%, EPAC1 ag 9.7%, hERG WT inh -5.8, EPAC2 antagonist inconclusive and KCNH2 3.1 inh -1.3.
Screening COc1ccc(CN2CCN(Cc3cc(=O)oc4cc(C)ccc34)CC2)c(OC)c1OC returned EPAC1 antag 18.3%, EPAC2 ag 2.5%, EPAC1 ag -3.4%, hERG WT inh inconclusive, EPAC2 antagonist -11.9% and KCNH2 3.1 inh -100.0*.
Cn1c(SCC(N)=O)nnc1-c1cnccn1 was read as EPAC1 antag inconclusive, EPAC2 ag 2.8%, EPAC1 ag 9.4%, EPAC2 antagonist -0.2% and KCNH2 3.1 inh -5.7.
For CCOC(=O)CSc1nc2ccccc2c(=O)n1Cc1ccco1 the results were EPAC1 antag 7.3%, EPAC2 ag 3.6%, EPAC1 ag 22.8%, hERG WT inh 3.0, EPAC2 antagonist -12.8% and KCNH2 3.1 inh 0.2.
`O=C(CCN1C(=O)/C(=C/c2cccs2)SC1=S)Nc1ccc(C(=O)O)c(O)c1` gave EPAC1 antag 79.4µM*, EPAC2 ag 4.9%, EPAC1 ag 3.5%, hERG WT inh 21.5, EPAC2 antagonist -9.8% and KCNH2 3.1 inh 6.1.
`CNC(=O)c1cn(-c2ccc(Cl)cc2)c(=O)c2ccccc12` gave EPAC1 antag -0.6%, EPAC2 ag -1.3%, EPAC1 ag -2.8%, hERG WT inh 1.8, EPAC2 antagonist -2.9% and KCNH2 3.1 inh 3.4.
CCOc1ccc2nc(NC(=O)CSc3nc4ccccc4c(=O)n3Cc3ccco3)sc2c1 was read as EPAC1 antag -7.5%, EPAC2 ag 6.9%, EPAC1 ag 3.4%, hERG WT inh inconclusive, EPAC2 antagonist -3.2% and KCNH2 3.1 inh -96.9*.
For O=C(Nc1cccc(S(=O)(=O)N2CCCCCC2)c1)c1ccc2c(c1)OCO2 the results were EPAC1 antag -14.6%, EPAC2 ag 8.1%, EPAC1 ag -5.6%, hERG WT inh -24.4, EPAC2 antagonist -2.3% and KCNH2 3.1 inh -83.9*.
Screening CCCCN(CC)CCNC(=O)c1cn(-c2ccc(Cl)cc2)c(=O)c2ccccc12 returned EPAC1 antag 19.2%, EPAC2 ag 7.3%, EPAC1 ag 2.4%, hERG WT inh inconclusive, EPAC2 antagonist 4.2% and KCNH2 3.1 inh -78.1*.
O=C(C1CCCN1S(=O)(=O)c1cccc2nsnc12)N1CCN(c2ccccc2)CC1 (stereo not given) was read as EPAC1 antag 7.1%, EPAC2 ag 2.8%, EPAC1 ag -5.0%, hERG WT inh -5.2, EPAC2 antagonist 3.3% and KCNH2 3.1 inh 23.3.
For COCCNC(=O)c1ccc(CN2CCOCC2)cc1 the results were EPAC1 antag 6.2%, EPAC2 ag 0.3%, EPAC1 ag 11.3%, hERG WT inh -133.2*, EPAC2 antagonist -2.7% and KCNH2 3.1 inh -8.8.
Screening O=C(O)c1cc(S(=O)(=O)Nc2ccccc2C(=O)O)ccc1O returned EPAC1 antag -9.9%, EPAC2 ag -9.6%, EPAC1 ag 10.6%, hERG WT inh -0.3, EPAC2 antagonist -2.2% and KCNH2 3.1 inh 3.5.
`O=C1S/C(=C\C=C\c2ccco2)C(=O)N1c1ccccc1` gave EPAC1 antag 89.1µM*, EPAC2 ag 8.3%, EPAC1 ag -10.5%, hERG WT inh -5.5, EPAC2 antagonist -3.2% and KCNH2 3.1 inh -18.3.
Screening O=C1NC(=O)C(=Cc2ccccc2[N+](=O)[O-])S1 returned EPAC1 antag 50.1µM*, EPAC2 ag 11.4%, EPAC1 ag 4.7%, hERG WT inh -0.9, EPAC2 antagonist 79.4µM* and KCNH2 3.1 inh -8.7.
CC(C)CN1CCC(=O)N(CCOc2ccccc2)CC1 was read as EPAC1 antag -0.1%, EPAC2 ag 3.0%, EPAC1 ag 8.1%, hERG WT inh 9.7, EPAC2 antagonist 7.7% and KCNH2 3.1 inh -12.3.
Screening CN(c1ccccc1)c1ccc(/C=C(\CCC(=O)O)c2nc3ccccc3s2)cc1[N+](=O)[O-] returned EPAC1 antag inconclusive, EPAC2 ag 1.3%, EPAC1 ag 15.1%, hERG WT inh 0.0, EPAC2 antagonist 79.4µM* and KCNH2 3.1 inh -11.2.
COc1cccc(CNCCc2c[nH]c3ccccc23)c1OCc1ccc(F)cc1 was read as EPAC1 antag -5.2%, EPAC2 ag 3.8%, EPAC1 ag 4.0%, hERG WT inh 1.4, EPAC2 antagonist -2.6% and KCNH2 3.1 inh -37.6.
CCCNC(=O)C1(C)CCCN(Cc2csc3ccccc23)C1 (stereo not given) was read as EPAC1 antag -7.8%, EPAC2 ag -0.2%, EPAC1 ag -12.4% and EPAC2 antagonist -11.9%.
Screening O=C(NCc1cccc(Cl)c1)C1Cc2c(-c3ccccc3)ccnc2O1 (stereo not given) returned EPAC1 antag -4.6%, EPAC2 ag 13.2%, EPAC1 ag -1.8% and EPAC2 antagonist 13.7%.
`CC[C@]12c3[nH]c4ccc(Cl)cc4c3CCN1C(=O)[C@@H](CC(=O)NC/C=C(\C)CCC=C(C)C)C[C@@H]2C(=O)N1CCN(C(=O)C2CC2)CC1` gave EPAC1 antag -22.6%, EPAC2 ag -7.3%, EPAC1 ag -21.3%, hERG WT inh 4.6, EPAC2 antagonist -4.6% and KCNH2 3.1 inh -4.4.
Screening CCSc1nc(C)cc(C)c1S(=O)(=O)c1ccccc1C returned EPAC1 antag -6.0%, EPAC2 ag 14.8%, EPAC1 ag 7.1%, hERG WT inh 8.9, EPAC2 antagonist inconclusive and KCNH2 3.1 inh 4.1.
For CC1CCN(C(=O)Cn2cnc3c2c(=O)n(C)c(=O)n3C)c2ccccc2S1 (stereo not given) the results were EPAC1 antag -22.1%, EPAC2 ag 4.0%, EPAC1 ag 3.7%, hERG WT inh 2.3, EPAC2 antagonist 0.0% and KCNH2 3.1 inh -2.6.
COc1cc(/C=N/NC(=O)c2cccnc2)ccc1OCC(=O)Nc1ccccc1Cl was read as EPAC1 antag -2.2%, EPAC2 ag 0.0%, EPAC1 ag -0.1%, hERG WT inh 0.4, EPAC2 antagonist 16.7% and KCNH2 3.1 inh -97.3*.
